tim23-1 inh: tim23-1 yeast growth inhibition | S. cerevisiae tim23-1 growth, BacTiter-Glo luminescence, 24 h | inhibition, % at 20 µM | 330,000 compounds, 1.3% hits;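 active = growth inhibition of the mutant yeast at or above 50%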;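 also: temperature-sensitive mutant grown at 25 °C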
NALP1 inh: blocks the NALP1 inflammasome reconstituted in yeast; S. cerevisiae NALP1/ASC/caspase-1 growth, X-gal OD620, 72 h; inhibition, % at 10 µM; 280,000 compounds, 0.61% hits; AID 2071; in the data active = inhibition mostly above about 24%, no sharp cut-off; inactive = mostly below about 32%
NLRP3 yeast inh: inhibitors of NALP3 inflammasome in yeast; Yeast reconstituted NLRP3/ASC/caspase-1, beta-gal luminescence, 24 h; inhibition, % at 10 µM; 330,000 compounds, 0.39% hits; AID 2825;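 active = inhibition of 50% or more; inactive = inhibition below 50%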
tim10-1 inh: growth inhibitors of tim10-1 mutant yeast; inhibition, % at 20 µM; 330,000 compounds, 2.2% hits; S. cerevisiae tim10-1 ts strain growth, BacTiter-Glo, 24 h;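 active = inhibition of at least 40%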;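 also: mutant grown at 25 °C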
TIM10 inh: growth inhibitors of TIM10 yeast strain. 330,000 compounds, 1.4% hits. S. cerevisiae TIM10 strain growth, BacTiter-Glo luminescence, 24 h. AID 463195. inhibition, % at 10 µM;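 active = inhibition of 40% or more at the single tested concentration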;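 also: wild-type TIM10 isogenic control strain grown at permissive 25 °C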
V-ATPase pHluor: yeast V-ATPase proton transport regulation by pHLuorin; response, % at 10 µM; S. cerevisiae, pHLuorin cytosolic pH fluorescence; 350,000 compounds, 0.37% hits; in the data active = response mostly above about 7.3%, no sharp cut-off; inactive = mostly below about 5.4%; also: actives read high
tim10-1 conf: confirmation of tim10-1 mutant yeast growth inhibitors; shares compounds with tim10-1 inh; S. cerevisiae tim10-1 ts strain growth, BacTiter-Glo, 24 h; inhibition, % at 20 µM; 7,400 compounds, 56% hits;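 active = inhibition of yeast growth at or above a set limit in either of two repeat tests at 20 µM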;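 also: tim10-1 mutant grown at permissive 25 °C to find synthetic lethal compounds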
Hits are given with their value. Shown are actives, neighbours in structure and some others; about 4.2% of the full set was active somewhere.

What do the screens show for `COc1ccc(OC)c(NC(=O)c2ccc3c(c2)C(=O)N(CC2CCCO2)C3=O)c1` (configuration not stated)?
tim23-1 inh: inactive; NALP1 inh: inactive; NLRP3 yeast inh: inactive; tim10-1 inh: inactive; TIM10 inh: inactive; V-ATPase pHluor: inactive

What do the screens show for `CCC(C(=O)NC(C)(C)C)N(Cc1ccco1)C(=O)CNS(=O)(=O)c1ccc(OC)cc1` (configuration not stated)?
tim23-1 inh: inactive; NALP1 inh: inactive; NLRP3 yeast inh: inactive; tim10-1 inh: inactive; TIM10 inh: inactive; V-ATPase pHluor: inactive

What do the screens show for `Cc1ccc(OC(=O)C2CSC3(C)CCC(=O)N23)c(Br)c1` (configuration not stated)?
tim23-1 inh: inactive; NLRP3 yeast inh: inactive; tim10-1 inh: 49; TIM10 inh: inactive; V-ATPase pHluor: inactive; tim10-1 conf: inactive

Results for O=C1NCCN/C1=C\C(=O)c1cccc(Br)c1 ?
tim23-1 inh: inactive; NALP1 inh: inactive; NLRP3 yeast inh: inactive; tim10-1 inh: inactive; TIM10 inh: inactive; V-ATPase pHluor: inactive

What do the screens show for `Cc1ccc(C(=O)n2nc(C#N)c(C#N)c2N)cc1`?
tim23-1 inh: inactive; NLRP3 yeast inh: inactive; tim10-1 inh: inactive; TIM10 inh: inactive; V-ATPase pHluor: inactive

What do the screens show for `C#CC1(NC(=O)NCCCC)CCCCC1`?
tim23-1 inh: inactive; NALP1 inh: inactive; NLRP3 yeast inh: inactive; tim10-1 inh: inactive; TIM10 inh: inactive; V-ATPase pHluor: inactive

Results for CC(Oc1cc(F)ccc1[N+](=O)[O-])C(=O)N(C)CC(=O)Nc1ccccc1C(F)(F)F (configuration not stated) ?
tim23-1 inh: inactive; NALP1 inh: inactive; NLRP3 yeast inh: inactive; tim10-1 inh: inactive; TIM10 inh: inactive; V-ATPase pHluor: inactive

How did O=C(Nc1nnc(C2=COCCO2)o1)c1ccc(Cl)cc1 do in these assays?
tim23-1 inh: inactive; NALP1 inh: inactive; NLRP3 yeast inh: inactive; tim10-1 inh: 57; TIM10 inh: inactive; V-ATPase pHluor: inactive; tim10-1 conf: 32

Results for CCOC(=O)c1c(C)[nH]c(C)c1C(=O)COC(=O)c1cc2ccccc2cc1O ?
tim23-1 inh: inactive; NALP1 inh: inactive; NLRP3 yeast inh: inactive; tim10-1 inh: 47; TIM10 inh: inactive; V-ATPase pHluor: inactive; tim10-1 conf: inactive

How did Cc1cccc2c1-c1sc(C(=O)N3CCCCC3)cc1CO2 do in these assays?
tim23-1 inh: inactive; NALP1 inh: inactive; NLRP3 yeast inh: inactive; tim10-1 inh: inactive; TIM10 inh: inactive; V-ATPase pHluor: inactive

Results for N/C(=N\OC(=O)c1cccs1)c1cccc([N+](=O)[O-])c1 ?
tim23-1 inh: inactive; NALP1 inh: inactive; NLRP3 yeast inh: inactive; tim10-1 inh: 47; TIM10 inh: inactive; V-ATPase pHluor: inactive; tim10-1 conf: 39

Results for CC(C)(C)c1nc(SCC(=O)NC2CCCC2)c2ccccc2n1 ?
tim23-1 inh: inactive; NALP1 inh: inactive; NLRP3 yeast inh: inactive; tim10-1 inh: inactive; TIM10 inh: inactive

What do the screens show for `CO/N=C/c1ccc(N2CCN(C(=O)c3cccc(C(F)(F)F)c3)CC2)c([N+](=O)[O-])c1`?
tim23-1 inh: inactive; NALP1 inh: inactive; NLRP3 yeast inh: inactive; tim10-1 inh: 40.5; TIM10 inh: inactive; V-ATPase pHluor: inactive; tim10-1 conf: inactive

Results for O=C(NCC(c1ccco1)N1CCN(c2ccccc2)CC1)OCc1ccccc1 (configuration not stated) ?
tim23-1 inh: inactive; NALP1 inh: inactive; NLRP3 yeast inh: inactive; tim10-1 inh: 41; TIM10 inh: inactive; V-ATPase pHluor: inactive; tim10-1 conf: inactive

Results for N/C(=N\OC(=O)COc1ccc2ccccc2c1Br)c1ccccn1 ?
tim23-1 inh: inactive; NALP1 inh: inactive; NLRP3 yeast inh: inactive; tim10-1 inh: 43; TIM10 inh: inactive; V-ATPase pHluor: inactive; tim10-1 conf: 55

Results for O=C(/C=C/c1ccncc1)c1ccc2c(c1)OCCO2 ?
tim23-1 inh: inactive; NALP1 inh: inactive; NLRP3 yeast inh: inactive; tim10-1 inh: 45.8; TIM10 inh: inactive; V-ATPase pHluor: inactive; tim10-1 conf: 38.5

What do the screens show for `CCOc1ccccc1-c1nc(CN2CCN(C(=O)c3ccco3)CC2)c(C)o1`?
tim23-1 inh: inactive; NALP1 inh: inactive; NLRP3 yeast inh: inactive; tim10-1 inh: 40.8; TIM10 inh: inactive; V-ATPase pHluor: inactive; tim10-1 conf: inactive

Compound activity as filed in PubChem.
